The entries come from a sample that favours hits as a whole.
GIRK2 activator: Activators of human GIRK2-containing channels. activation (% efficacy), % for hits at 37.5 µM. HEK293 GIRK2/NPY4 cells, thallium flux fluorescence. P48051. 34,000 tested, under 10 active. AID 1259324;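 active means primary screen hit, no activity in plain HEK293 cells, and in GIRK2-only cells above 5% efficacy rising with concentration; inactive means the rest, including fluorescent compounds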;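 further: efficacy is normalized control-subtracted fluorescence 15 s after thallium addition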
GluA2 TARP mod: modulates AMPAR-stargazin complexes | AID 1259245 | hit rate 3.5% among 40,000 | calls only at 30 µM | O88602+P19491 | HEK293 GluA2+stargazin, membrane potential dye (FDSS), glutamate EC50; hits were called plate by plate, in both directions;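 active means any of four per-well response measures lying three or more SD from its plate-wide compound average, in either direction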
Target sequence (O88602 whole entry, looked up): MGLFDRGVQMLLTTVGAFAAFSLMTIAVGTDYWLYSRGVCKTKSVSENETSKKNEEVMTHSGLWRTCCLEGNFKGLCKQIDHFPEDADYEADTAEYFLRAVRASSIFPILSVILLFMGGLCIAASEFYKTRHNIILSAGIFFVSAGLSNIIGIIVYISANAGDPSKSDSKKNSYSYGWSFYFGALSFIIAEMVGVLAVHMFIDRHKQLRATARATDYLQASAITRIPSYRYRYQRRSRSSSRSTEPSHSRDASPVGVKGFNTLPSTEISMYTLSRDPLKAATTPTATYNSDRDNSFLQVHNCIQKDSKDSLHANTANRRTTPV
Target sequence (P19491 whole entry, looked up): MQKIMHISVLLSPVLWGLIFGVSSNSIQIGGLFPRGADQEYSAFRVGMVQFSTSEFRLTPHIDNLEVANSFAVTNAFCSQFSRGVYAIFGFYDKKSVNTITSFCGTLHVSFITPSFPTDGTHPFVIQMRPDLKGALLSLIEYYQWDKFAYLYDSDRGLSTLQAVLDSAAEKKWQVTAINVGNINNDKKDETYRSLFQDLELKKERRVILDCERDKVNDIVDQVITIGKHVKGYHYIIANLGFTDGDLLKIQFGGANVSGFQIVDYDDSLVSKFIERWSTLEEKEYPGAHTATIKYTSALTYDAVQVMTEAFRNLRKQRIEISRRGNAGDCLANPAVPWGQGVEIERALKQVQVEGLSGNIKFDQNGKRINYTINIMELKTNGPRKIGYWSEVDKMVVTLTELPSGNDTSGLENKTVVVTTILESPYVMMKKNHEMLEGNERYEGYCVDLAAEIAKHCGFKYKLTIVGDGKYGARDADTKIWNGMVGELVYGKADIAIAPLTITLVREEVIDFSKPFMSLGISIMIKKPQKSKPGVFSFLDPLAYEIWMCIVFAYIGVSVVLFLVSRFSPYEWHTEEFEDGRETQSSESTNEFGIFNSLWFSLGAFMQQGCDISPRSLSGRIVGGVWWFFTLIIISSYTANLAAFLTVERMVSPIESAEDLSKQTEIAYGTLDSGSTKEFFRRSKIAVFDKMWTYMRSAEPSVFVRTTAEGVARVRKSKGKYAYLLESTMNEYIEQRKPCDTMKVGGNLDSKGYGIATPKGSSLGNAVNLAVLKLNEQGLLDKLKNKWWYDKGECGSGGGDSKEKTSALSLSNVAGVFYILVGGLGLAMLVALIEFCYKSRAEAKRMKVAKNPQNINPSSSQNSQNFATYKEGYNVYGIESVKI
The depositor's hits bear a star; i = inactive; x = no result shown; + = active, no number; ! = not active in a repeat.

SMILES	GIRK2 activator	GluA2 TARP mod
Cc1ccc(-n2c(-c3ccccc3)cn3c4c(=O)n(CCN5CCOCC5)c(=O)n(C)c4nc23)cc1	x	i
COc1ccc(C)c2sc(N(CCN3CCOCC3)C(=O)c3ccc(Cl)cc3)nc12	x	i
COc1cccc(CNC(=O)C(=O)Nc2ccc(N3CCCC3=O)c(C)c2)c1	i	i
NC(=O)CSc1nc(-c2ccccc2)c(NC(=O)CCc2ccccc2)s1	i	+
COc1cccc(S(=O)(=O)NCC(O)(c2ccccc2)C2CC2)c1 (stereo not given)	i	i
COc1ccc(S(=O)(=O)Nc2nc(CCC(=O)NC(C)C)cs2)cc1	i	i
Cc1cc(C)n(-c2cc(N3CCCC(C(=O)NCc4ccco4)C3)ncn2)n1 (stereo not given)	i	+
COc1ccc(S(=O)(=O)Nc2nc3ccccc3nc2NCCC2=CCCCC2)cc1	x	i
O=C(Nc1ccc(Br)cc1)c1ccc(=O)n(Cc2cccc([N+](=O)[O-])c2)c1	i	+
COc1ccccc1-c1c(C)oc2cc(OC(=O)N3CCOCC3)ccc2c1=O	x	i
O=C(Nc1ccc(F)c(F)c1)c1n[nH]c2ccccc12	x	+
COCCNc1oc(-c2ccc(S(=O)(=O)N3CCc4ccccc4C3)cc2)nc1C#N	i	i
COc1ccc(OCC(=O)Nc2cc(C)nn2-c2nc(-c3ccc(OC)c(OC)c3)cs2)cc1	i	i
CCOc1cccc2sc(N(Cc3ccncc3)C(=O)c3ccc(S(=O)(=O)N(C)C)cc3)nc12	i	x
COCCCn1c(N)c(S(=O)(=O)c2ccc(Cl)cc2)c2nc3ccccc3nc21	i	+
O=C(CSc1nc(=O)n(CCCO)c2c1CCC2)Nc1ccc(F)c([N+](=O)[O-])c1	i	i
Cc1cc(C(=O)NCC2CCN(C(=O)c3cc4ccccc4o3)CC2)c(C)o1	i	i
CCOc1ccc(C(=O)Nc2cc3c4c(c2)CCC(=O)N4CCC3)cc1	i	i
Cc1cc(C)c(NC(=O)Cn2c(=O)n(C3CC3)c(=O)c3nscc32)c(C)c1	i	i
COc1ccc(NC(=O)CSc2ncc(S(=O)(=O)c3cccc(Cl)c3)c(=O)[nH]2)cc1	x	i
O=C(/C=C/c1ccccc1Cl)Nc1ccc2c(c1)C(=O)N1CCCCC1CCO2 (stereo not given)	i	i
CN(C)C(CNC(=O)C(=O)Nc1ccc(F)cc1)c1cccc2ccccc12 (stereo not given)	i	x
COCC(C)(O)CNC(=O)c1cccn(C)c1=O (stereo not given)	i	+
CC(C)(C)n1ncc2c(=O)n(NC(=O)C(c3ccccc3)c3ccccc3)cnc21	i	i
C=CCOCC(O)CN1CCN(c2ccc(F)cc2)CC1 (stereo not given)	i	i
SMILES	GIRK2 activator	GluA2 TARP mod
Cc1ccc(NS(=O)(=O)c2ccccc2)c(C(=O)c2ccccc2)c1	x	+
CCOc1cc(C(=O)Nc2ccc(N3CCCCC3=O)cc2)cc(OCC)c1OCC	i	i
CNC(=O)Cc1csc(NC(=O)c2csc(Nc3ccccc3)n2)n1	i	x
O=S(=O)(NCC1COC2(CCCCC2)O1)c1cc(F)ccc1F (stereo not given)	i	+
COc1cc2cc(CNc3ccccc3)c(=O)n(CC(=O)Nc3cccc(Cl)c3C)c2cc1OC	x	+
Cn1c(=O)c2c(nc(N3CCNCC3)n2CC(=O)c2ccc(Cl)cc2)n(C)c1=O	x	i
O=C(Nc1ccc2c(c1)N(C(=O)C1CCCC1)CC2)c1ccc(C(F)(F)F)cc1	x	i
O=C(OCN1C(=O)c2ccccc2C1=O)C1CCCCC1	x	i
COC(=O)c1cc(C)sc1N1C(=O)CC(Sc2ccccc2C(=O)O)C1=O (stereo not given)	x	i
COc1ccc(S(=O)(=O)NCC(O)(c2cccs2)C2CC2)c(C)c1 (stereo not given)	i	i
Cc1ccc(F)cc1NC(=O)CSc1nc2c(c(=O)[nH]1)CN(Cc1ccc(F)cc1)CC2	x	i
COc1ccc(S(=O)(=O)N2CCCCC2CC(=O)NC2CCCCCC2)cc1 (stereo not given)	x	+
COc1cccc(C(CNC(=O)c2ccccc2Br)N2CCOCC2)c1 (stereo not given)	i	i
Cc1ccccc1NC(=O)Cn1c(Cc2ccccc2)nc2ccccc21	i	+
O=C(NCC1CCN(C2CCCC2)CC1)C(=O)Nc1ccon1	i	i
COc1ccc(N2C(=O)CS(=O)(=O)C23C(=O)N(Cc2ccccc2C)c2ccccc23)cc1 (stereo not given)	x	+
COc1cccc(NC(=O)CCc2sc(C)nc2-c2cccs2)c1	i	i
CC(=O)N1CCc2ccc(NC(=O)c3ccno3)cc21	i	+
COC(=O)c1ccc2c(=O)n(CCC(=O)NCCCN3CCOCC3)c(=S)[nH]c2c1	i	+
COc1cc(NC(=O)Nc2cccc(N3CCCS3(=O)=O)c2)cc(OC)c1	i	i
Cc1cc(N2CC(C)OC(C)C2)nc2ccccc12 (stereo not given)	x	+
Cc1cnc2c(c1SCC(=O)N(C(C)C)C(C)C)c(=O)n(C)c(=O)n2C	i	i
O=C1/C(=C/c2ccc(Cl)c(Cl)c2)Oc2cc(O)ccc21	x	i
COc1ccccc1NC(=O)N1CCN(c2ccc3nnc(-c4ccco4)n3n2)CC1	i	i
CCCCN1CC(c2nc3ccccc3n2CCOc2ccccc2)CC1=O (stereo not given)	x	i
SMILES	GIRK2 activator	GluA2 TARP mod
COc1ccc(C(CNC(=O)C(=O)Nc2ccccc2[N+](=O)[O-])N2CCOCC2)cc1 (stereo not given)	i	x
COc1ccc(S(=O)(=O)Nc2ccc3c(c2)N(C(=O)C(C)(C)C)CC3)cc1	i	+
O=S(=O)(Nc1cc(Cl)ccc1O)c1cc(Cl)ccc1Cl	i	+
CC1Cc2cc(-c3cc(CC(=O)NCC4CCCO4)no3)ccc2O1 (stereo not given)	i	i
CCN1CCN(c2nc3c(c(=O)n(C)c(=O)n3C)n2CC(O)COc2ccccc2)CC1 (stereo not given)	x	i
CCc1nc(N2CCN(C)CC2)c2oc3ccccc3c2n1	i	+
CC(C)(C)NC(=O)N1CCC(CNS(=O)(=O)C2CC2)CC1	i	i
O=C(Cc1c[nH]c2ccccc12)N1CCN(c2ccc(N3CCCC3)nn2)CC1	i	+
COC(=O)CN1CCN(c2nc3c(c(=O)[nH]c(=O)n3C)n2CCc2ccccc2)CC1	x	i
Cc1ccc(S(=O)(=O)NCCn2nc(C)c(Cl)c2C)cc1C	i	+
CCOc1ccc(NC(=O)COc2cc(C(C)(C)C)nn2-c2nc(C)cc(C)n2)cc1	i	x
O=C(CS(=O)(=O)Cc1ccccc1)Nc1nc2ccc(Br)cc2s1	i	i
COc1cc(OC)c(NC(=O)NCCNc2nc(C)cc(N3CCCCC3)n2)cc1Cl	i	+
CN(C)C(CNC(=O)Cc1cccc2ccccc12)c1ccc(F)cc1 (stereo not given)	x	i
Cc1ccc(NC(=O)C(=O)NCC2CCN(C(=O)Oc3ccccc3)CC2)cc1F	i	i
NC(=O)CN1CCN(CC(=O)Nc2cccc(C(F)(F)F)c2)CC1	x	i
Cc1cccc(NC(=O)CC2SC(=O)N(Cc3ccccc3)C2=O)c1 (stereo not given)	i	i
CC(C)OCC(O)CN1CCCCC1 (stereo not given)	x	i
CCn1nc(C)cc1C(=O)N(CCCN(C)C)c1nc2c(OC)ccc(Cl)c2s1	i	i
COc1ccccc1-c1nnc(NC(=O)c2ccc(C(C)=O)cc2)o1	x	i
COCCNC(=O)CCc1sc(C)nc1-c1cccs1	i	i
O=S(=O)(c1cc(F)ccc1F)N1CCC(Cn2ccnc2-c2ccccc2)CC1	i	+
